This note sets out measurements from PubChem BioAssay (EPA / NIEHS).

Molecules are shown by their SMILES. Activity calls are given as the source filed them. How the source made its calls: active means hit-call score of the fitted dose curve at least 0.9, where 1 is the maximum; inactive means score below 0.9.

Common to all, as to settings: mRNA level, 48 h; actives raise or lower the signal
Read-out in experiment [1]: Caspase-3 (Homo sapiens) (UniProt P42574)
Nature of the experiment: LTEA_HepaRG_CASP3: Life Technologies and Expression Analysis (LTEA) Assay for cysteine-aspartic acid protease (CASP3) using HepaRG (AID 2283477). In outline: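 Read-out is CASP3 mRNA level by TaqMan qRT-PCR in human HepaRG cells after 48 h chemical exposure. Eight half-log concentrations topping at 100 uM were tested in 0.5% DMSO; gain or loss was fitted relative to DMSO.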

Read-out in experiment [2]: Cytochrome P450 (CYP24A1), CYP24A1 (gene 1591)
In words: LTEA_HepaRG_CYP24A1: Life Technologies and Expression Analysis (LTEA) Assay for Cytochrome P450 (CYP24A1) using HepaRG (AID 2283478). In outline: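 HepaRG, 48 h chemical exposure, 8-pt half-log CRC from 100 uM, 0.5% DMSO vehicle, duplicates. Endpoint: CYP24A1 mRNA by Fluidigm TaqMan qRT-PCR, normalized ACTB/GAPDH/POLR2A; gain/loss fit vs DMSO.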

Read-out in experiment [3]: Cytochrome P450 (CYP1A2), CYP1A2 (gene 1544)
Nature of the experiment: LTEA_HepaRG_CYP1A2: Life Technologies and Expression Analysis (LTEA) Assay for Cytochrome P450 (CYP1A2) using HepaRG (AID 2283479). The method, boiled down: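 CYP1A2 transcript induction or loss, quantified by Fluidigm qRT-PCR against three housekeeping genes, was fitted bidirectionally against 0.5% DMSO controls. Human HepaRG cells received eight half-log concentrations from 100 uM over 48 h.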

Read-out in experiment [4]: cysteine-aspartic acid protease (CASP8), CASP8 (gene 841)
In words: LTEA_HepaRG_CASP8: Life Technologies and Expression Analysis (LTEA) Assay for cysteine-aspartic acid protease (CASP8) using HepaRG (AID 2283480). In outline:
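Differentiated HepaRG cells in serum-free induction medium, 48 h exposure, eight-point half-log series from 100 uM in 0.5% DMSO, duplicates. CASP8 mRNA by qRT-PCR, normalized to ACTB, GAPDH, POLR2A; bidirectional fit versus DMSO.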

Read-out in experiment [5]: Cytochrome P450 (CYP2B6), CYP2B6 (gene 1555)
Nature of the experiment: LTEA_HepaRG_CYP2B6: Life Technologies and Expression Analysis (LTEA) Assay for Cytochrome P450 (CYP2B6) using HepaRG (AID 2283481). The method, boiled down: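 HepaRG cells plated 48 h, switched to serum-free induction medium, then dosed 48 h (8 points, half-log from 100 uM, 0.5% DMSO). RNA isolated; CYP2B6 expression measured by qRT-PCR; gain or loss fitted relative to DMSO.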

Read-out in experiment [6]: Cytochrome P450 2C19 (Homo sapiens) (UniProt P33261)
In words: LTEA_HepaRG_CYP2C19: Life Technologies and Expression Analysis (LTEA) Assay for CYP2C19 using HepaRG (AID 2283482). The method, boiled down:
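Transcript levels of CYP2C19 were quantified by qRT-PCR after HepaRG cells were treated for 48 hours with test chemicals up to 100 uM (eight half-log concentrations, 0.5% DMSO vehicle). Gain or loss of signal was fitted relative to DMSO.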

Read-out in experiment [7]: CYP2C8 (gene 1558)
In words: LTEA_HepaRG_CYP2C8: Life Technologies and Expression Analysis (LTEA) Assay for CYP2C8 using HepaRG (AID 2283483). The method, boiled down: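 Differentiated HepaRG cells in serum-free induction medium exposed 48 h in duplicate to 8 half-log concentrations from 100 uM in 0.5% DMSO. CYP2C8 mRNA by qRT-PCR normalized to ACTB, GAPDH, POLR2A; bidirectional fit versus DMSO.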

Read-out in experiment [8]: CYP2C9 (gene 1559)
Nature of the experiment: LTEA_HepaRG_CYP2C9: Life Technologies and Expression Analysis (LTEA) Assay for CYP2C9 using HepaRG (AID 2283484). In outline: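 Differentiated human HepaRG cells in serum-free induction medium were exposed 48 h to chemicals in 8-point half-log series from 100 uM (0.5% DMSO), in duplicate. CYP2C9 mRNA was measured by qRT-PCR, normalized to ACTB/GAPDH/POLR2A, with bidirectional fitting versus DMSO.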

Read-out in experiment [9]: CYP2E1 (gene 1571)
Nature of the experiment: LTEA_HepaRG_CYP2E1: Life Technologies and Expression Analysis (LTEA) Assay for CYP2E1 using HepaRG (AID 2283485). In outline:
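Differentiated HepaRG cells were treated in duplicate for 48 h with chemicals in 0.5% DMSO, from 100 uM downward in half-log dilutions. RNA was then analysed by qRT-PCR for CYP2E1 induction or loss.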

Read-out in experiment [10]: CYP4A11 (gene 1579)
Nature of the experiment: LTEA_HepaRG_CYP4A11: Life Technologies and Expression Analysis (LTEA) Assay for CYP4A11 using HepaRG (AID 2283486). In outline:
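HepaRG, 48 h chem exposure, 8 conc (100 uM top, half-log), 0.5% DMSO vehicle; qRT-PCR readout, housekeeping-gene normalized; bidirectional curve fit vs DMSO baseline.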

Chain of Caspase-3 (Homo sapiens) (P42574 whole entry, looked up): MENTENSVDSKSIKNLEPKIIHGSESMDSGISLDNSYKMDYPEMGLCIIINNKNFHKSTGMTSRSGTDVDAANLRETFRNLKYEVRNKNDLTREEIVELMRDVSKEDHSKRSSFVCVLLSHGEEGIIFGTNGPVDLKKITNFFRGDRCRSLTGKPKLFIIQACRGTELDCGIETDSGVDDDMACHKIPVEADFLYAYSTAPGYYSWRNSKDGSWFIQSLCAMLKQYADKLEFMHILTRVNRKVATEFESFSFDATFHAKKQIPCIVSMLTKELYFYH
Chain of Cytochrome P450 2C19 (Homo sapiens) (P33261 whole entry, looked up): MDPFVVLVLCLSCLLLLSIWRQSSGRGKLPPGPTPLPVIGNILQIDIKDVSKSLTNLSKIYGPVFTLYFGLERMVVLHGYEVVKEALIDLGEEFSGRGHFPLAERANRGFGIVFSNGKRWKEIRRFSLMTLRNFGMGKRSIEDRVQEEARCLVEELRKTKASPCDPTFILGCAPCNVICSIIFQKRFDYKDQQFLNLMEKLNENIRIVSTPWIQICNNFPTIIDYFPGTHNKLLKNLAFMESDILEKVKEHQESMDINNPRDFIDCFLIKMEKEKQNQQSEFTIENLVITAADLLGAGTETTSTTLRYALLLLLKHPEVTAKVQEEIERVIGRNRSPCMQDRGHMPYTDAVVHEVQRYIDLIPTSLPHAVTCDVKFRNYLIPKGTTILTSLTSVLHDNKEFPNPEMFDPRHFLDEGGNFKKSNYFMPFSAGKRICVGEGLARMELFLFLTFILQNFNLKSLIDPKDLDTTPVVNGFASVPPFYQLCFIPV

As to `Cc1ccc([N+](=O)[O-])cc1N`, the result in experiment [1], in experiment [2], in experiment [4], in experiment [6], in [7] and in experiment [8] was inactive. Further, the outcome in experiment [10] was inactive. The AC50 in experiment [3] is 26.8 µM (active); in experiment [5], 18.4 µM (active); in experiment [9], 32.4 µM (active).

`Nc1ccc(C(=O)O)cc1`: the outcome in [1], in [2], in [4], in experiment [5], in [6] and in experiment [7] was inactive. The molecule was classed as inactive in experiment [8], in experiment [9] and in [10]. Besides, the AC50 in [3] is 50 µM (active).

Regarding `C1CNCCN1`, the result in [1], in experiment [2], in [3], in experiment [4], in experiment [5] and in experiment [6] was inactive. Also, the result in experiment [7], in experiment [8], in [9] and in [10] was inactive.
